Laboratory results taken from the supplement of paper PMC12350171.
Counter-ions that a name gives are not always drawn.

Tested on: Haemophilus parainfluenzae
Assay: growth AUC normalised to DMSO control (fraction of control); higher = less growth inhibition, active = hit call of the paper
Conditions: 20 µM;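 active = AUC significantly below DMSO controls by Student t-fit with adjusted P under 0.01; inactive = not significantly reduced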
Outline: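 Hemin and NAD were added to the medium for Haemophilus parainfluenzae. All pathogens, after two anaerobic passages, were inoculated at a starting OD578 of 0.01 into pre-reduced mGAM plates with 20 μM compound and 1% DMSO under breathable seals, and OD578 was read hourly for 24 h in three biological replicates. AUC of each growth curve was obtained with the trapezoidal rule up to the exponential-to-stationary transition and normalised to DMSO controls from the same plate.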

SMILES | growth AUC normalised to DMSO control
CC(=O)OCC(=O)[C@@]12OC(C)(C)O[C@@H]1C[C@H]1[C@@H]3C[C@H](F)C4=CC(=O)C=C[C@]4(C)[C@@]3(F)[C@@H](O)C[C@@]12C [Fluocinonide] | 0.999 (inactive)
Nc1c(Br)cc(Br)cc1CN[C@H]1CC[C@H](O)CC1 [Ambroxol hydrochloride] | 0.988 (inactive)
CC(N)C12CC3CC(CC(C3)C1)C2 (stereo unspecified) [Rimantadine hydrochloride] | 0.933 (inactive)
CCCCCN(CCCCC)C(=O)C(CCC(=O)O)NC(=O)c1ccc(Cl)c(Cl)c1 (stereo unspecified) [Lorglumide sodium salt] | 0.982 (inactive)
Cc1scc2c1N(C(=O)CN1CCN(C)CC1)c1ccccc1NC2=O [Telenzepine dihydrochloride] | 1 (inactive)
CC(=O)SCC(Cc1ccccc1)C(=O)NCC(=O)OCc1ccccc1 (stereo unspecified) [Racecadotril] | 0.986 (inactive)
NC(=O)c1ncn([C@@H]2O[C@H](CO)[C@@H](O)[C@H]2O)n1 [Ribavirin] | 1 (inactive)
CC1(C)O[C@@H]2[C@@H](CO[C@@]3(COS(N)(=O)=O)OC(C)(C)O[C@@H]23)O1 [Topiramate] | 1.03 (inactive)
N[C@@H](Cc1cc(I)c(Oc2ccc(O)c(I)c2)c(I)c1)C(=O)O [Liothyronine] | 0.943 (inactive)
NS(=O)(=O)c1cc(Cl)c(Cl)c(S(N)(=O)=O)c1 [Dichlorphenamide] | 1.03 (inactive)
O=C1CC2(CCCC2)CC(=O)N1CCCCN1CCN(c2ncccn2)CC1 [Buspirone hydrochloride] | 1.09 (inactive)
